# Experimental data published in PubChem BioAssay (Tox21).
# A number with no mark means an inactive call. Results filed as inconclusive are left out. Entries that show only a call come without a potency. The source made the active and inactive calls. Unless noted, the call rests on the fitted dose curve; in most records, active means well fitted curve in the direction sought with a large enough effect in the repeat runs; inconclusive means weak or mixed curves; inactive means no such curve, though single readings can be large; an effect the other way counts as inactive or inconclusive.
# Tests used:
# [1] = A CellTox Green Cytotoxicity Assay to monitor cytotoxicity in HepG2 cells - 0 hour (AID 1224882); further: nearly all actives have a fitted effect of over 35% in size
# Method in brief: (§1)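 Cytotoxicity was tracked as dead-cell DNA fluorescence in HepG2 cells treated with test compounds at 37 C; each time-point value comes from one kinetic series spanning 0, 8, 16, 24, 32 and 40 h.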
# [2] = A CellTox Green Cytotoxicity Assay to monitor cytotoxicity in HepG2 cells - 32 hour (AID 1224883); further: nearly all actives have a fitted effect of over 50% in size; further: potency means the concentration at half of the fitted maximal effect
# Method in brief: as §1
# [3] = A CellTox Green Cytotoxicity Assay to monitor cytotoxicity in HEK293 cells - 8 hour (AID 1224884); further: nearly all actives have a fitted effect of over 35% in size; further: potency means the concentration at half of the fitted maximal effect
# Method in brief: (§2)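 Real-time, in one plate: 600 HEK293 cells/well with dead-cell DNA dye, pinned compound after 5 h, 37 C incubation over 40 h; viable cells give no appreciable fluorescence.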
# [4] = qHTS RealTime-Glo MT Cell Viability Assay in HepG2 cells - 16 hour (AID 1224885); further: nearly all actives have a fitted effect of over 50% in size; further: potency means the concentration at half of the fitted maximal effect
# Method in brief: (§3)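 qHTS, HepG2, 600 cells/well, RealTime-Glo (NanoLuc + prosubstrate) added with cells; 5 h preincubation; DMSO compound addition; 37 C; luminescence at 0/8/16/24/32/40 h.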
# [5] = qHTS RealTime-Glo MT Cell Viability Assay in HEK293 cells - 24 hour (AID 1224886); further: nearly all actives have a fitted effect of over 50% in size; further: potency means the concentration at half of the fitted maximal effect
# Method in brief: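 Assay medium contained NanoLuc luciferase plus cell-permeant prosubstrate, added with HEK293 cells at 600 cells/well. After 5 h at 37 C/5% CO2 compounds were added; plates stayed at 37 C for 40 h with serial luminescence reads.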
# [6] = A CellTox Green Cytotoxicity Assay to monitor cytotoxicity in HEK293 cells - 16 hour (AID 1224888); further: nearly all actives have a fitted effect of over 35% in size; further: potency means the concentration at half of the fitted maximal effect
# Method in brief: as §2
# [7] = qHTS RealTime-Glo MT Cell Viability Assay in HepG2 cells - 0 hour (AID 1224889); further: nearly all actives have a fitted effect of over 50% in size
# Method in brief: as §3
# [8] = qHTS assay to identify small molecule antagonists of the estrogen receptor alpha (ER-alpha) signaling pathway using the BG1 cell line in the presence of 0.1 nM 17-beta-estradiol - cell viability counter screen (AID 1259241); further: nearly all actives have a fitted effect of over 40% in size
# Method in brief: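 The cell line endogenously expresses full-length ER-alpha and carries four EREs driving luciferase. Cells are cultured 5 days hormone-free, treated 22 hr with compounds and 0.1 nM estradiol, then viability is read by fluorescence.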
# [9] = qHTS assay to identify small molecule antagonists of the androgen receptor (AR) signaling pathway using the MDA cell line in the presence of 0.5 nM R1881 - cell viability counter screen (AID 1259242); further: nearly all actives have a fitted effect of over 45% in size
# Method in brief: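 Cells seeded at 3,000/well and allowed 5 hr at 37C, 0% CO2 before compound transfer and R1881 (0.5 nM final) addition; 16 hr later, live-cell protease fluorescence indicated cytotoxicity.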
# [10] = molecular target: Estrogen receptor (Homo sapiens) (UniProt P03372); assay: qHTS assay to identify small molecule antagonists of the estrogen receptor alpha (ER-alpha) signaling pathway using the BG1 cell line in the presence of 0.1 nM 17-beta-estradiol (AID 1259244); further: nearly all actives have a fitted effect of over 50% in size
# Estrogen receptor (Homo sapiens), sequence (P03372 whole entry, looked up): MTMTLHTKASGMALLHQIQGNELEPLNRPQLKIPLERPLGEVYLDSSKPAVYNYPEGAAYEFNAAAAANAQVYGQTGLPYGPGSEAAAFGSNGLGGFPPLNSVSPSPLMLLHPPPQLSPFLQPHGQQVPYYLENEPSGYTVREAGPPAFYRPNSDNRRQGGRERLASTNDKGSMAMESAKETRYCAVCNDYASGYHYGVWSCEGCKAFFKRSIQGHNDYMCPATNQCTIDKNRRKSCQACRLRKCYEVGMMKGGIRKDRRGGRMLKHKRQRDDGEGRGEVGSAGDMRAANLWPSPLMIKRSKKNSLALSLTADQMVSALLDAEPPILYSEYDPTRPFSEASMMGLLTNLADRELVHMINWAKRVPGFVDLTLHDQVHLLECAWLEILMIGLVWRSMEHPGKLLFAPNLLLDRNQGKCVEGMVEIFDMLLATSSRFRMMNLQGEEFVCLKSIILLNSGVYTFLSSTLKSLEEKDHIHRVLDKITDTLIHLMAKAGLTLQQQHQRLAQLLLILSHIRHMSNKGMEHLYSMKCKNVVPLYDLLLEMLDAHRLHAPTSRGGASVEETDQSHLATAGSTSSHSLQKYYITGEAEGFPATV
# Method in brief: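 Luciferase signal from VM7Luc4E2 ERE-reporter cells, co-dosed with test compound and 0.1 nM final 17beta-estradiol for 22 h, read with ONE-Glo.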
# [11] = qHTS assay to identify small molecule phospholipidosis (PLD) inducers (AID 1259344; active means well fitted curve in the direction sought with a large enough effect; an effect the other way counts as inactive or inconclusive; further: potency means the concentration at half of the fitted maximal effect)
# Method in brief: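 After 4 h attachment on collagen I, HepG2 cells were dosed with compound alongside LipidTOX Red, kept 24 h at 37 C, fixed, and imaged for lamellar phospholipid pits.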
# [12] = qHTS assay to identify small molecule HDAC inhibitors (AID 1259364); further: potency means the concentration at half of the fitted maximal effect;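 further: wild-type HCT-116 cells with endogenous class I/II HDAC activity; nearly all actives have a fitted effect of over 45% in size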
# Method in brief: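 HCT-116 wt cells, 1,500/well, overnight attach. Compounds (DMSO) 2 h, 37 °C. HDAC-Glo I/II, 30 min RT. Luminescence.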
# [13] = qHTS assay to identify small molecule HDAC inhibitors - cell viability counter screen (AID 1259365)
# Method in brief: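 Viability readout: CellTiter-Glo luminescence. Wild-type HCT-116 cells, 2hr compound treatment following overnight attachment at 37 C.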
# [14] = qHTS assay to identify small molecule agonists of the sonic hedgehog signaling (Shh) pathway - cell viability counter screen (AID 1259366); further: nearly all actives have a fitted effect of over 50% in size; further: potency means the concentration at half of the fitted maximal effect
# Method in brief: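 Viability measured fluorometrically (CellTiter-Fluor, 1hr, 37C) in 3T3 Gli1-Luc reporter cells after 23hr compound exposure within a 24hr incubation at 37C/5% CO2.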
# [15] = qHTS assay to identify small molecule antagonists of the sonic hedgehog signaling (Shh) pathway - cell viability counter screen (AID 1259367); further: nearly all actives have a fitted effect of over 55% in size; further: potency means the concentration at half of the fitted maximal effect
# Method in brief: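 Conditioned medium drove Shh signaling in 3T3 Gli1-Luc cells exposed to compounds at 37C and 5% CO2. Viability was determined from CellTiter-Fluor fluorescence, with reagent incubated 1 hr after 23 hr of treatment.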
# [16] = qHTS assay to identify small molecule agonists of the sonic hedgehog signaling (Shh) pathway (AID 1259368; calls by dose curve;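 further: NIH/3T3-derived 3T3Gli1-Luc cells carrying a stable Gli1-driven firefly luciferase reporter; series mostly up to about 92 µM; nearly all actives have a fitted effect of over 15% in size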)
# Method in brief: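 Following a 24 hr incubation with DMSO-dissolved compounds at 37 C, 5% CO2, Gli1-Luc NIH/3T3-derived cells received luciferase reagent for 30 min at room temperature prior to luminescence measurement.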
# [17] = qHTS assay to identify small molecule antagonists of the sonic hedgehog signaling (Shh) pathway (AID 1259369; calls by dose curve; further: nearly all actives have a fitted effect of over 45% in size; further: potency means the concentration at half of the fitted maximal effect)
# Method in brief: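 Read-out is luminescence from a firefly luciferase gene controlled by the Gli1 response element, in 3T3Gli1-Luc cells pre-incubated 4hr then exposed to compounds and conditioned medium for 24hr.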
# [18] = A CellTox Green Cytotoxicity Assay to monitor cytotoxicity in HepG2 cells - 8 hour (AID 1224890); further: nearly all actives have a fitted effect of over 45% in size; further: potency means the concentration at half of the fitted maximal effect
# Method in brief: as §1
# [19] = qHTS RealTime-Glo MT Cell Viability Assay in HEK293 cells - 8 hour (AID 1224887)
# Method in brief: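 Kinetic, non-lysing viability readout. Seed HEK293 (600/well) with reagent, incubate 5 h at 37 C/5% CO2, pin 23 nL compound in DMSO, incubate at 37 C, read luminescence at 0, 8, 16, 24, 32, 40 h.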
# [20] = molecular target: Androgen receptor (Homo sapiens) (UniProt P10275); assay: qHTS assay to identify small molecule antagonists of the androgen receptor (AR) signaling pathway using the MDA cell line in the presence of 0.5 nM R1881 (AID 1259243); further: nearly all actives have a fitted effect of over 50% in size
# Androgen receptor (Homo sapiens), sequence (P10275 whole entry, looked up): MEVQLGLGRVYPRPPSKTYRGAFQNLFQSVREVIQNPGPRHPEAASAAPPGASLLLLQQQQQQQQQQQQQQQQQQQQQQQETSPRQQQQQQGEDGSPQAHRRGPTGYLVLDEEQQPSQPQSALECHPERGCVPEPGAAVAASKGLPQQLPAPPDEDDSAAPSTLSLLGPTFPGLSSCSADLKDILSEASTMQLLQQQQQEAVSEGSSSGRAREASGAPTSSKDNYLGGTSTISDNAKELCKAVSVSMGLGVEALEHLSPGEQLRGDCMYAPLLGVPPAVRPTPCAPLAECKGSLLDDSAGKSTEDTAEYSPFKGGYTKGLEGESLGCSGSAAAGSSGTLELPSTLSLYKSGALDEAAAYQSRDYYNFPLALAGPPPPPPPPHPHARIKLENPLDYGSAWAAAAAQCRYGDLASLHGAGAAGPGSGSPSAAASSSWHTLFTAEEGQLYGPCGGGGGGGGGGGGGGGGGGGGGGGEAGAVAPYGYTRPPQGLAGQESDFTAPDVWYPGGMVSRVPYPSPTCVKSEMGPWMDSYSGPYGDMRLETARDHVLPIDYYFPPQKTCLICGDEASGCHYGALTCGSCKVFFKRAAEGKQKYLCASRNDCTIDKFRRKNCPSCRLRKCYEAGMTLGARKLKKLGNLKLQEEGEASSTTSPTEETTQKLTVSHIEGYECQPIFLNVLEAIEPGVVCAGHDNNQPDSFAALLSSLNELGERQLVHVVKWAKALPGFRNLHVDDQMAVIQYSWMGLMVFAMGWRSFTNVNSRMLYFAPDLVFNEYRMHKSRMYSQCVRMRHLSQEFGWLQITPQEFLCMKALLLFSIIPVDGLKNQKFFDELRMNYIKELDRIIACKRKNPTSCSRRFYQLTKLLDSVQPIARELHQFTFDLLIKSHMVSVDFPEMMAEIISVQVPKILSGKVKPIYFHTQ
# Method in brief: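 Luminescence from an AR/GR-responsive MMTV-luciferase construct in MDA-kb2 breast carcinoma cells, read 30 min after ONE-Glo, following 16 hr co-treatment with compounds and 0.5 nM R1881.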
Compound,Potency [1],Potency [2],Potency [3],Potency [4],Potency [5],Potency [6],Potency [7],Potency [8],Potency [9],Potency [10],Potency [11],Potency [12],Potency [13],Potency [14],Potency [15],Potency [16],Potency [17],Potency [18],Potency [19],Potency [20]
CN=C(N)NC(=O)Nc1c(C)cccc1C,inactive,inactive,inactive,inactive,inactive,inactive,inactive,inactive,inactive,inactive,inactive,inactive,inactive,inactive,inactive,inactive,inactive,,,
COc1cc(NC(C)CCCN)c2ncccc2c1 (centres undefined),inactive,inactive,inactive,inactive,inactive,inactive,inactive,,inactive,inactive,inactive,inactive,,inactive,inactive,inactive,inactive,inactive,,
Nc1nc2ccc(OC(F)(F)F)cc2s1,inactive,inactive,inactive,inactive,,inactive,inactive,inactive,inactive,inactive,inactive,,inactive,inactive,inactive,inactive,inactive,inactive,inactive,
CC(O)Cn1cnc2c1c(=O)n(C)c(=O)n2C (centres undefined),inactive,inactive,inactive,inactive,inactive,inactive,inactive,inactive,inactive,,inactive,inactive,inactive,inactive,inactive,inactive,inactive,,,
O[C@@H](CNC[C@H](O)[C@H]1CCc2cc(F)ccc2O1)[C@@H]1CCc2cc(F)ccc2O1,inactive,10.7 µM (active),23.9 µM (active),21.3 µM (active),19 µM (active),26.8 µM (active),,,,,3.55 µM (active),inactive,inactive,29.8 µM (active),29.8 µM (active),inactive,13.3 µM (active),23.9 µM (active),,
O=[N+]([O-])c1ccc2ncccc2c1,inactive,inactive,inactive,inactive,inactive,inactive,inactive,inactive,inactive,inactive,,inactive,inactive,inactive,inactive,inactive,inactive,,,
Cc1ccc(NC(=O)N(C)C)cc1NC(=O)N(C)C,inactive,inactive,inactive,inactive,inactive,inactive,inactive,inactive,inactive,inactive,,inactive,inactive,inactive,inactive,,,,,
CCCC(=O)OC(=O)CCC,inactive,inactive,inactive,inactive,inactive,inactive,inactive,inactive,inactive,,,,,inactive,inactive,,inactive,inactive,,
CCNc1nc(N)nc(Cl)n1,inactive,inactive,inactive,inactive,inactive,inactive,inactive,inactive,inactive,,,inactive,inactive,inactive,inactive,inactive,inactive,inactive,,
COc1ccc(-c2cc(C(F)F)nn2-c2ccc(S(N)(=O)=O)cc2)cc1F,inactive,inactive,inactive,inactive,,inactive,inactive,inactive,inactive,inactive,inactive,inactive,inactive,inactive,inactive,inactive,,inactive,inactive,
CC(C)OC(=O)c1ccccc1C(=O)OC(C)C,inactive,inactive,inactive,inactive,inactive,inactive,inactive,,inactive,inactive,,inactive,inactive,inactive,inactive,inactive,inactive,inactive,,
CCCCCCCCCCCCCC(=O)OCC(O)CO (centres undefined),inactive,inactive,inactive,inactive,inactive,,inactive,inactive,inactive,,,inactive,inactive,inactive,inactive,inactive,inactive,inactive,,inactive
CC(=O)OCC(C)C,inactive,inactive,inactive,inactive,inactive,inactive,inactive,inactive,inactive,inactive,,inactive,inactive,inactive,inactive,inactive,inactive,,,inactive
O=S(=O)(O)CO,inactive,inactive,inactive,inactive,inactive,inactive,inactive,,,,,inactive,inactive,inactive,inactive,inactive,inactive,inactive,,
COc1ccc(-c2cc(=S)ss2)cc1,inactive,inactive,inactive,inactive,inactive,inactive,inactive,,,inactive,inactive,11.9 µM (active),,inactive,inactive,inactive,inactive,inactive,,
CCN(CC)C(=O)N1CCN(C)CC1,inactive,inactive,inactive,inactive,inactive,,inactive,inactive,inactive,,inactive,inactive,inactive,inactive,inactive,inactive,inactive,,,
Cc1cccc2sc(N)nc12,inactive,inactive,inactive,inactive,inactive,,inactive,,inactive,inactive,,inactive,inactive,inactive,inactive,inactive,inactive,inactive,,
